Source: PubChem BioAssay
Shown are actives, neighbours in structure and some others; about 1.6% of the full set was active somewhere.
HTT ATP protect – protects HTT-Q103 PC12 cells, measured by ATP; PC12 HTT-Q103 induced, cytoprotection, ATP luminescence, 40 h; Potency, µM (series often up to 56.4 µM), for the others: cytoprotection (ATP increase), hits mostly activators; hit rate 0.14% among 230,000; also: potency is read from the fitted curve at half-maximal effect; % of control where 0% means no effect; nearly all actives have a fitted effect of over 45% in size
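Cells were plated at 1500 per well in phenol red-free DMEM with 5% equine and 5% calf serum. Tebufenozide (100 nM final) and compounds were added, then ATPlite reagent, and luminescence was read.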
HttQ103 aggreg – inhibitors of mutant huntingtin aggregate formation in PC12 cells; Potency, µM (doses to about 46.1 µM), without a hit: top-dose activity change, negative = inhibition, hits mostly inhibitors; PC12 HttQ103-GFP aggregates, Acumen cytometry, 40 h; hit rate 1.1% among 220,000; AID 1688; also: potency is read from the fitted curve at half-maximal effect; % is scaled to controls: 0 for no effect and ±100 for the full control effect; nearly all actives have a fitted effect of over 60% in size
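Aggregates are detected as GFP objects 1–25 µm with signal 6 STDEV over background in lysates of induced PC12 cells. These carry Huntingtin exon 1 with 103 glutamines fused to GFP under an ecdysone promoter; compounds titrated.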
NPSR antag – neuropeptide S receptor (human) antagonism, cAMP; Q6W5P4; CHO-NPSR cells, cAMP TR-FRET, antagonist mode; Potency, µM (top dose mostly 38.3 µM), without a hit: at the highest dose activity change, negative = inhibition, hits mostly inhibitors; hit rate 1% among 220,000; AID 1461; also: potency is read from the fitted curve at half-maximal effect; % is scaled to controls: 0 for no effect and ±100 for the full control effect; nearly all actives have a fitted effect of over 50% in size
Target sequence (Q6W5P4 whole entry, looked up): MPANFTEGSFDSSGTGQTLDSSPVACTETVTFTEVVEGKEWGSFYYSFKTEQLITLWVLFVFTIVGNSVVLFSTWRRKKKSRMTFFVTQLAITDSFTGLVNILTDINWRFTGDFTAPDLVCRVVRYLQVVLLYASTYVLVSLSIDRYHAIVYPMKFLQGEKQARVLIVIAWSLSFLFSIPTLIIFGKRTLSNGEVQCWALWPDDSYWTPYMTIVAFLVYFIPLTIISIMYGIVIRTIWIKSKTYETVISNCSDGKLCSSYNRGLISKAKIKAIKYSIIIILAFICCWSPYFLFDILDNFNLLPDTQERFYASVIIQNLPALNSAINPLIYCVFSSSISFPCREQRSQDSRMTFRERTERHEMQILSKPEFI
Lamin A splicing – modulators of lamin A splicing; HeLa LMNA splicing GFP/RFP minigene ratio, 48 h; Potency, µM (doses to about 46.1 µM), without a hit: at the top dose ratio change, negative = inhibition, hits mostly inhibitors; hit rate 0.01% among 200,000; AID 1487; active = well fitted inhibition curve with a large enough effect in the signal ratio, with a control signal flat, not every such curve was filed as active; inconclusive = small, poorly fitted or top-dose-only effect, or effect the other way, or a change in a side signal; the % refers to the signal ratio; also: potency is read from the fitted curve at half-maximal effect; % is scaled to controls: 0 for no effect and ±100 for the full control effect
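Read-out is the ratio of GFP to DsRed2 object intensity, acquired by 488 nm laser-scanning cytometry on HeLa lamin A-EGFP minigene reporter cells. Compound incubation 48 hrs at 37 °C in Opti-MEM with 2% FBS; DMSO 0.5% final.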
IMPase inh – membrane-permeable compound that blocks inositol monophosphatase. inhibition (IP1 accumulation), % at 46.1 µM. CHO-M1 cells, IP1 accumulation, HTRF TR-FRET ratio. 120,000 tested, under 10 active. AID 901. P97697; active = well fitted curve in the direction sought with a large enough effect in the signal ratio, not every such curve was filed as active; inconclusive = small, poorly fitted or top-dose-only effect, or a change in a side signal; inactive = no such curve, though single readings can be large or run the other way; the % refers to the signal ratio;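 also: cells stimulated with carbachol in lithium chloride buffer; plate controls were DMSO basal wells for no effect and reference inhibitor wells for full effect; higher means more IMPase inhibition seen as more IP1 and lower FRET ratio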
Target sequence (P97697 whole entry, looked up): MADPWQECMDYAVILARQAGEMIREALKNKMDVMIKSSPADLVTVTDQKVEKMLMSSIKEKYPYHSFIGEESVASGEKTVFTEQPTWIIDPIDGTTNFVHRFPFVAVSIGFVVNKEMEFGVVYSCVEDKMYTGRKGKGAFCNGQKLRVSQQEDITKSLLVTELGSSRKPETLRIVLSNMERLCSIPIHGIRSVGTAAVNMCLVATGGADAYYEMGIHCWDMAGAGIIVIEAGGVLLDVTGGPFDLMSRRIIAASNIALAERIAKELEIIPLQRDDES
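In this qHTS, compounds (final up to 46 uM) act on CHO-M1 cells that are then activated through the M1 receptor with carbachol, in pH 7.4 buffer containing 50 mM LiCl, for 30 min. IP1 accumulation is quantified by the IP-One immunoassay.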
IMPase Li cell – membrane-permeable IMPase blocker, potentiated with lithium | CHO-M1 cells, IP1 TR-FRET (IP-One), carbachol + lithium | Potency, µM (doses to about 59.4 µM), inactives show at the top dose activity, negative = IMPase inhibition, hits mostly inhibitors | hit rate 0.35% among 210,000;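 also: IP1 builds up when IMPase is blocked and the TR-FRET signal falls; potency is read from the fitted curve at half-maximal effect; plate controls were basal vehicle for no effect and high inhibitor control for full effect; nearly all actives have a fitted effect of over 50% in size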
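CHO-M1, 2000 cells/well, 16–30 h culture; cpd + low Li+, 30 min 37C; lysis with d2-IP1/Eu-anti-IP1 Ab, 10 min RT; TR-FRET 665/620 ratio and 620 channel; AC50 via Hill.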
* hit, by the source's call; ? = inconclusive; · = not tested or not shown; ! = a repeat was not active; [ ] = remark or other dose. Unless noted, calls follow the shape of the dose curve; as a rule, active = well fitted curve in the direction sought with a large enough effect; inconclusive = small, poorly fitted or top-dose-only effect, or another doubt; inactive = no such curve, though single readings can be large; an effect the other way counts as inactive or inconclusive.

SMILES	HTT ATP protect	HttQ103 aggreg	NPSR antag	Lamin A splicing	IMPase inh	IMPase Li cell
O=c1c(-c2ccccc2)nc2cnc(N3CCNCC3)nc2n1-c1ccccc1	-3.2%	·	·	7.4%	·	0.1%
CN(C)c1ccc(/C=C/c2ccncc2)cc1	-23.0%	3.1%	-8.3%[46.1 µM]	-9.1%	7.0	5.1%[38.3 µM]
O[C@@H](c1cc(-c2ccc(Cl)cc2)nc2ccccc12)C1CCCCN1 (stereo not given in full)	·	·	·	·	·	-3.9%
CCn1c(O)c(N=NC(=S)NCC2CCCO2)c2ccccc21 (stereo not given)	-62.4%	?	7.94µM*	?	·	2.5%
C#CC(=O)N(c1cc(OC)ccc1OC)C(C(=O)NC1CCCC1)c1cccs1 (stereo not given)	-95.9%	?	10µM*	?	13.5	18.2%[38.3 µM]
Fc1ccc(N2N=C(c3cccs3)CC2c2ccccc2)cc1 (stereo not given)	-12.6%	-17.5%	-39.9%	·	·	10µM*
Cn1cc(CN(CCCN2CCOCC2)C(=S)Nc2cccc(Cl)c2)c2ccccc21	-51.3%[10 µM]	?	-20.9%	?	0.4	0.4%
O=C1c2c(O)ccc(O)c2C(=O)c2c(NCCNCCO)ccc(NCCNCCO)c21	-274.3%	10µM*	10µM*	?	?	29.5%
Cn1c(/C=C/c2ccc([N+](=O)[O-])o2)nc2ccccc2c1=O	-110.5%	10µM*	10µM*	?	6.3	-9.9%[38.3 µM]
O=C(Oc1ccc(/C=N/NC(=O)c2ccccc2O)cc1)c1ccccc1	-7.0%	-18.5%	-11.1%[46.1 µM]	0.6%	1.8	17.8%[38.3 µM]
COc1ccc2sc(/C=C/c3ccccc3O)[n+](C)c2c1	·	5.0%	12.6µM*	·	·	34.0%
N#CC1=C2SCN(Cc3ccccc3)CN2C(=O)CC1c1cccs1 (stereo not given)	-8.7%	-4.6%	?	8.6%	?	11.2µM*
O=P1(O)Oc2c(-c3ccccc3)cc3ccccc3c2-c2c(c(-c3ccccc3)cc3ccccc23)O1	31.1%	·	·	·	·	5.3%
Cc1c2cc(O)c(=O)cc-2oc2cc(O)c(O)cc12	0.0%[10 µM]	5.1%[9.22 µM]	-7.8%	-11.8%	?	43.2%[38.3 µM]
CCc1ccc(/C=C2\SC(=S)N(CCC(=O)N3CCN(C)CC3)C2=O)cc1	17.8µM*	11.7%	11.9%	?	·	0.2%
O=C(Nc1nnc(C(F)(F)F)s1)c1ccc(Br)s1	·	5.62µM*	-46.4%	?	·	-1.5%
CCCCCCCN	-14.8%	·	·	·	·	-24.2%
c1ccc2c(c1)oc1c(NCc3ccc4c(c3)OCO4)ncnc12	4.1%[10 µM]	11.2µM*	-19.8%[46.1 µM]	?	6.8	8.4%[38.3 µM]
O=S(=O)(NC1CC1)c1ccc(S(=O)(=O)N2CCCC(c3nc(-c4cccnc4)no3)C2)cc1 (stereo not given)	-6.0%[10 µM]	11.2µM*	-15.1%[46.1 µM]	?	26.2	26.9%[38.3 µM]
Cn1c(-[n+]2c(-c3ccccc3)cc(-c3ccccc3)cc2-c2ccccc2)nc2cc([N+](=O)[O-])ccc21	-9.5%[10 µM]	?	10µM*	?	?	·
O=S(=O)(Nc1ccc(-n2cccc2)cc1)c1ccc(Cl)c(Cl)c1	-19.4%[10 µM]	-6.0%[9.22 µM]	15.0%	?	·	·
CCCN(c1ccc(OCC)cc1)c1ncnc2nc[nH]c12	6.1%[10 µM]	11.2µM*	-19.3%[46.1 µM]	-10.8%	9.5	28.4%[38.3 µM]
CCCCC(c1nnnn1C1CCCC1)N1CCN(C(=O)c2ccco2)CC1 (stereo not given)	-13.4%[10 µM]	-13.9%	-17.7%[46.1 µM]	3.3%	-1.2	19.7%[38.3 µM]
Cc1ccc(C)c(N2CCN(C(=O)C3CCN(S(=O)(=O)c4cn(C)cn4)CC3)CC2)c1	·	·	·	-8.4%[46 µM]	·	·
CC(=O)c1ccc(OCCOc2ccc(C#N)cc2)cc1	9.3%[10 µM]	-6.9%[9.22 µM]	6.1%	·	·	·
SMILES	HTT ATP protect	HttQ103 aggreg	NPSR antag	Lamin A splicing	IMPase inh	IMPase Li cell
O=C(O)CCCC[C@@H]1SC[C@H]2NC(=O)N[C@H]12	-27.0%	·	·	·	·	·
CN(C)c1ccc(/C=C/c2ccc3ccccc3[n+]2C)cc1	-71.5%[10 µM]	2.51µM*	3.16µM*	?	?	74.7%
Cc1cn([C@H]2C[C@H](O)[C@@H](COC(N)=O)O2)c(=O)[nH]c1=O	3.4%[10 µM]	·	·	·	·	-0.3%
CCS(=O)(=O)c1ccc(Sc2nncn2C)c([N+](=O)[O-])c1	-164.7%	11.2µM*	2.6%	-4.3%[9.22 µM]	·	5.8%
CCN(CC)CCNc1ncnc2c1[nH]c1ccc(OC)cc12	-23.0%	-7.5%	?	2.6%	5.1	13.9%[38.3 µM]
Cc1nnc(N2C(=O)c3oc4ccccc4c(=O)c3C2c2ccc(Cl)cc2)s1 (stereo not given)	·	·	·	17.1%[46 µM]	·	·
CC(C)NC(=O)Nc1ccc(Br)cc1Cl	-1.7%[10 µM]	-15.2%[9.22 µM]	-3.4%	·	·	-2.2%
C[n+]1c2n(c3ccccc31)N=C(c1ccc(-c3ccccc3)cc1)CS2	-51.8%[10 µM]	?	46.5%	-6.6%[46 µM]	·	25.3%
COc1cccc2c1C(=O)c1c(O)c3c(c(O)c1C2=O)C[C@@](O)(C(=O)CO)C[C@@H]3OC1C[C@@H](N)[C@H](O)[C@H](C)O1 (stereo not given in full)	-183.4%	·	·	·	·	16.8%
COc1ccc(-n2c(-c3ccc(Br)cc3)c[n+]3c2CCC3)cc1	-21.3%	?	-4.0%	-2.7%[46 µM]	·	10.3%
C=C/C(C)=C/[C@]1(C)SC(=O)C(C)=C1O	-3.4%[1.9 µM]	·	·	·	0.5	·
CC(C)n1c2ccccc2c2cc([N+](=O)[O-])ccc21	10.6%[0.074 µM]	2.0%	-4.8%	-13.8%	·	7.6%
CC1=CC(C)=Nc2ccc(C)cc2N1	?	0.891µM*!	-6.8%[46.1 µM]	4.1%	-5.8	2.1%[38.3 µM]
COc1cc(NC(=O)Cn2c(-c3ccccc3)cc(C(C)=O)c2C)cc(OC)c1	·	·	·	-14.1%[46 µM]	·	·
COCCn1c(=O)c(-c2cccc(C#N)c2)nc2cnc(N3CCN(C)CC3)nc21	-12.6%	·	·	-10.1%	·	-2.8%
